# TDP1 block: qHTS Assay for Inhibitors of Tyrosyl-DNA Phosphodiesterase (TDP1); recombinant TDP1, AlphaScreen DNA substrate cleavage; hit rate 0.28% among 350,000; AID 485290, 2010; Potency, µM (titrated, usually from 130 µM), inactives show at the highest dose activity change, negative = inhibition, actives largely listed as inhibitors; Tyrosyl-DNA phosphodiesterase 1 (Homo sapiens), Q9NUW8; note: % is set by controls: 0 for no effect and ±100 for the full control effect; nearly all actives have a fitted effect of over 40% in size
# Target sequence (Q9NUW8 whole entry, looked up): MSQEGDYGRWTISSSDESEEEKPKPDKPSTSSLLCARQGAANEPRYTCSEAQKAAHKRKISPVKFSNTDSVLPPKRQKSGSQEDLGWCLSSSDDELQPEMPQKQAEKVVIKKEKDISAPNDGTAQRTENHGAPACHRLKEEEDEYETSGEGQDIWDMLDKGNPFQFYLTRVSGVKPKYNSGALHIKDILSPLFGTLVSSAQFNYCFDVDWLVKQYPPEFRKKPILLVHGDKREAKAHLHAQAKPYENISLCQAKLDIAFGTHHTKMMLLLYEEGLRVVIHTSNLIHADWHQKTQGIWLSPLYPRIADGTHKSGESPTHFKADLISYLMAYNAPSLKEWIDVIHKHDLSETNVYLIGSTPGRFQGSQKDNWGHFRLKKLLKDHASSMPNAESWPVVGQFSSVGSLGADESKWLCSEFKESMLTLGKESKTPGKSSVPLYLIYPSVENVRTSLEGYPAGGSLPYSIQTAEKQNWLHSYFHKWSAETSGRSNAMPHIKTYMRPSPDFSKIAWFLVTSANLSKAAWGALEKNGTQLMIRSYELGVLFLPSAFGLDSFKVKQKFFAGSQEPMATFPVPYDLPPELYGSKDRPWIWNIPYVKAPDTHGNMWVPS
#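 Recombinant human Tdp1 (E. coli-expressed, 1 nM final) preincubated with compounds 15 min at room temperature, then 5'-biotin/3'-phosphotyrosine-FITC DNA substrate (15 nM final) added for 5 min. AlphaScreen beads (10 ug/ml final) added 10 min; cleavage lowers signal.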
# DT40 TDP1 CPT: qHTS for Inhibitors of human tyrosyl-DNA phosphodiesterase 1 (TDP1): qHTS in cells in presence of CPT. chicken DT40 Tdp1-/-;hTDP1 cells + 20 nM CPT, ATP luminescence, 48 h. Potency, µM (top dose mostly 46.2 µM), for inactives: top-dose activity change, negative = growth inhibition, most hits filed as inhibitors. hit rate 12% among 420,000. AID 686979, 2013; note: % is set by controls: 0 for no effect and ±100 for the full control effect; nearly all actives have a fitted effect of over 55% in size
#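 Chicken DT40 Tdp1-/- cells complemented with human TDP1, 400 cells/well, exposed to compounds plus 20 nM camptothecin for at least 48 h at 37 C; viability read as ATP content by CellTiter-Glo luminescence.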
# ClpP mod: qHTS Assay for Activators of ClpP; ATP-dependent Clp protease proteolytic subunit (Bacillus subtilis (strain 168)), P80244; purified B. subtilis ClpP, FRET peptide cleavage, 20 min; Potency, µM (titrated, usually from 57.5 µM), for the others: at the highest dose activity change, negative = active; AID 651965, 2013; hit rate 1.9% among 340,000; active = well fitted falling curve with a large enough effect; inconclusive = small, poorly fitted or top-dose-only effect; inactive = no such curve, though single readings can be large or run the other way; note: the source files actives as falling curves though it sought activators and does not explain the sign; nearly all actives have a fitted effect of over 65% in size
#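 FRET quenching reversal measured ClpP activation: 10 microg/mL B. subtilis ClpP at pH 8 with the FRET-FV decapeptide, read at 430 nm after 320 nm excitation. The 20-min minus 0-min signal was scaled between DMSO/no-enzyme wells and ADEP (5.8 microM final).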
# DT40 TDP1 no CPT: qHTS for Inhibitors of human tyrosyl-DNA phosphodiesterase 1 (TDP1): qHTS in cells in absence of CPT | DT40 Tdp1-/- hTDP1 cells, no CPT, ATP luminescence, 48 h | Potency, µM (titrated, usually from 46.2 µM), for the others: at the top dose activity change, negative = growth inhibition, actives largely listed as inhibitors | hit rate 15% among 420,000 | AID 686978, 2013; note: % is set by controls: 0 for no effect and ±100 for the full control effect; nearly all actives have a fitted effect of over 55% in size
#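 Cells were dispensed at 400 per well, compounds added by pin tool, plates incubated ≥48 hr at 37 °C, then CellTiter-Glo added for 30 min at room temperature before luminescence reading. Line: DT40 Tdp1-/- complemented with hTDP1; camptothecin omitted.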
# An asterisk follows results filed as active; ? = inconclusive; . = not tested or not shown; ! = not confirmed by another sample; [ ] = another dose, or the depositor's remark. The list is not random: actives were taken first. Their share in the collection is about 17%. Unless noted, calls come from the whole dose curve; as a rule, active = well fitted curve in the direction sought with a large enough effect; inconclusive = small, poorly fitted or top-dose-only effect, or another doubt; inactive = no such curve, though single readings can be large; an effect the other way counts as inactive or inconclusive. Potency is the fitted concentration of half-maximal effect.
SMILES,TDP1 block,DT40 TDP1 CPT,ClpP mod,DT40 TDP1 no CPT
COC(=O)C1=C(C)NC(C)=C(C(=O)O[C@@H]2CCCN(Cc3ccccc3)C2)[C@@H]1c1cccc([N+](=O)[O-])c1,.,18µM*,-3%,10µM*
c1ccc(N(c2ccccc2)c2nc(N3CCCC3)nc(-n3ccnc3)n2)cc1,0%,?,-14%,26µM*
O=C(Nc1ccc(S(=O)(=O)Nc2ccc(F)cc2)cc1)c1ccc(CN2CCOCC2)cc1,-5%,?,.,18µM*
Cn1c(=O)c2[nH]c(-c3ccccc3)nc2n(C)c1=O,0%,.,.,.
Cc1ccc(CNCc2ccccc2Cl)cc1,2%,-3%,-3%,?
O=C(C[C@@H]1C=C[C@H](NS(=O)(=O)c2ccccc2F)[C@@H](CO)O1)NCCCN1CCOCC1,.,-6%,2%,6%
COC(=O)c1ccc(/C=C/C(=O)c2cccc(OC)c2)cc1,7%,?,.,23µM*
Cc1ccc(C(=O)N/N=C\c2ccccc2[N+](=O)[O-])cn1,6%,-1%,1%,14%
Cc1ccccc1Nc1nn2c(=O)c3ccc(C(=O)NCc4ccccc4)cc3nc2s1,-13%,16µM*,5%,16µM*
CCCCCCOc1ccc(C(=N)N(CCCC)CCCC)c2ccccc12,.,4.2µM*,.,2.7µM*
COc1ccc(Cl)cc1C=CC=NNS(=O)(=O)c1ccc(C)cc1,.,18µM*,-3%,16µM*
COc1ccccc1NS(=O)(=O)c1cc(NC(=O)Nc2cccc(C)c2)ccc1N1CCCCC1,3%,15µM*,?,9.2µM*
CC(C)CN(C(=O)COC(=O)c1cccc2ccccc12)c1c(N)n(Cc2ccccc2)c(=O)[nH]c1=O,.,?,?,16µM*
Cc1cc(C)cc(-n2ccnc(NCCc3ccccc3)c2=O)c1,0%,?,-5%,?
O=c1c(-c2cc(F)cc(F)c2)nc2cncnc2n1C1CC1,.,1%,.,1%
Cc1cccc(-n2nc(C(=O)c3ccco3)cc(-c3nc4ccccc4[nH]3)c2=N)c1,11%,16µM*,-1%,8.2µM*
O=C(CSC1CS(=O)(=O)c2cc([N+](=O)[O-])ccc21)NNC(=O)c1ccc(Cl)cc1 (configuration not stated),.,5.2µM*,.,2.3µM*
CCc1ccc(NC(=O)CC2C(=O)NCCN2C(=O)c2ccc(F)cc2)cc1 (configuration not stated),-1%,?,-2%,?
CCCSc1nnc(NC(=O)CSc2nc3[nH]c(=O)cc(O)c3s2)s1,?,2%,-1%,23%
CCC(=O)OCC(=O)N=c1sccn1Cc1ccccc1Cl,4%,-2%,1%,-5%
COc1ccc(CCNC(=O)c2cc3c(=O)n4ccccc4nc3n(C3CCCCC3)c2=N)cc1OC,8%,?,-10%,?
CC1=CC(=C2C(=O)c3ccccc3C2=O)C=C(C)O1,-2%,10µM*,-1%,?
CCOc1ccc(C(=O)NCC(=O)NCC(c2ccco2)N2CCCCC2)cc1 (configuration not stated),1%,-8%,1%,-11%
O=C(N/N=C/c1c(-c2ccccc2)[nH]c2ccccc12)c1cccnc1,5%,6.5µM*,-4%,3.3µM*
CC1CCc2c(sc(NC(=O)COC(=O)c3ccccc3NCc3ccco3)c2C#N)C1 (configuration not stated),7%,1%,13µM*,-3%
SMILES,TDP1 block,DT40 TDP1 CPT,ClpP mod,DT40 TDP1 no CPT
Cc1ccc(CNC(=O)CCc2c(C)c3cc4c(C)coc4cc3oc2=O)cc1,-2%,16µM*,4%,?
O=C(CNS(=O)(=O)c1c(F)cccc1F)NC1CCCc2ccccc21 (configuration not stated),1%,-13%,.,-16%
O=c1c2sc3nc(N4CCOCC4)c4c(c3c2nnn1Cc1ccccc1)CCCC4,-3%,8.2µM*,-3%,?
N#Cc1ccc(-c2nc3ccc(Br)cn3c2Cc2ccccc2)cc1,.,12µM*,-13%,9.2µM*
CCN1C(=O)[C@H]2[C@@H](c3ccc(-c4cccc(Cl)c4)cc3)N3CCCC[C@@]3(C(=O)OC)[C@H]2C1=O,4%,?,-4%,?
O=C1NC(c2ccccc2Cl)=N/C1=C/c1ccco1,-8%,-12%,.,?
CC(C)c1onc(C(=O)N2CCCCCC2)c1[N+](=O)[O-],1%,0%,.,?
COc1ccc(C(=O)/C=C/c2ccc(OC)c(Cn3nnc4ccccc43)c2)cc1,3%,18µM*,-6%,21µM*
O/N=C/c1cccnc1Sc1ccccc1,0%,-3%,.,-14%
N#Cc1nc(-c2ccco2)oc1N1CCN(C(c2ccccc2)c2ccccc2)CC1,8%,?,6.3µM*,?
CC1=C/C(=N\NC(=S)Nc2cccnc2)CC(C)(C)C1,8%,1.3µM*,.,2.1µM*
O=C1C=C(C#Cc2ccccc2)C[C@@H](c2ccc(F)cc2)C1,.,4.6µM*,1%,4.6µM*
O=C(O)CCN1c2ccccc2Sc2ccccc21,3%,-2%,-4%,-15%
COc1ccccc1NC(=O)COC(=O)c1cc2ccccc2cc1O,0%,-22%,1%,0%
CCOC(=O)c1c(C)[nH]c(CCC(=O)NCCCN2CCN(c3ccc(F)cc3)CC2)c1C,8%,21µM*,2%,10µM*
C=C(C)C1CCC(C)C(OC(C)=O)C1 (configuration not stated),7%,.,.,.
Cc1ccc(N2CC(C(=O)Nc3ccc(S(=O)(=O)N4CCOCC4)cc3)CC2=O)cc1Cl (configuration not stated),.,-17%,0%,?
CCC1(c2ccc(Cl)cc2)NC(=O)N(CC(=O)NCc2ccc(F)cc2)C1=O (configuration not stated),6%[0.0935 µM],?,.,16µM*
COc1ccc(/C=C/C(=O)C23CC4CC(CC(C4)C2)C3)cc1CN1CCOCC1,7%,?,.,18µM*

# Screening results: PubChem, National Center for Advancing Translational Sciences (NCATS)
